Results as given in the supplement of paper PMC12494721.
Where a name gives a salt, the structure may show the parent alone.

System: Ruminococcus gnavus DSM 108212
Experiment: fold change of 2-Phenylethylamine concentration vs plate DMSO controls (fold change (ratio)); higher = more amine produced, active = hit call of the paper (significant change in both replicates, either direction)
Settings: incubation time: 27 h, anaerobic, 37 °C;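 for the amine columns active = adjusted P below 0.05 in both replicates with a change the same way and a mean fold change under 0.8 or over 1.25; inactive = the rest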
Outline: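 Using LC–triple-quadrupole MS with dynamic MRM, amines were quantified against external calibration curves and corrected for drift within each batch. Samples were whole anaerobic mGAM cultures of four gut strains, grown 27 h at 37 °C from OD 0.1 before 1:1 dilution, extracted with cold acetonitrile/methanol containing 0.1% formic acid and centrifuged. Compounds were present at 20 µM final (sweeteners at 50 µM final). The numbers are fold changes versus plate DMSO controls, each the mean of 2 biological replicates.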

Fold change of 2-Phenylethylamine concentration, active:
O=C(Cn1cnnn1)N[C@@H]1C(=O)N2C(C(=O)O)=C(CSc3nncs3)CS[C@H]12 [Ceftezole] (20 µM) 0.105
CC1(C)S[C@@H]2[C@H](NC(=O)C(C(=O)O)c3ccccc3)C(=O)N2[C@H]1C(=O)O (some centres undefined) [Carbenicillin disodium salt] (20 µM) 0.0579
CN(C(=O)CN(CCO)CC(=O)N(C)C(C)(C)Cc1ccccc1)C(C)(C)Cc1ccccc1 [Oxethazaine] (20 µM) 0.728
C=C1c2c(Cl)ccc(O)c2C(O)=C2C(=O)[C@]3(O)C(O)=C(C(N)=O)C(=O)[C@@H](N(C)C)[C@@H]3[C@@H](O)[C@H]12.O=C(O)c1cc(S(=O)(=O)O)ccc1O [Meclocycline sulfosalicylate] (20 µM) 0.11

Fold change of 2-Phenylethylamine concentration, inactive:
CC#C[C@]1(O)CC[C@H]2[C@@H]3CCC4=CC(=O)CCC4=C3[C@@H](c3ccc(N(C)C)cc3)C[C@@]21C [Mifepristone] (20 µM) 0.902
C[C@]12CC[C@@H]3c4ccc(O)cc4CC[C@H]3[C@@H]1CCC2=O [Estrone] (20 µM) 0.884
O=C(O)c1cccnc1Nc1cccc(C(F)(F)F)c1 [Niflumic acid] (20 µM) 0.988
OCCN1CCN(CCCN2c3ccccc3C=Cc3ccccc32)CC1 [Opipramol dihydrochloride] (20 µM) 1.02
COCC1=C(C(=O)OC(C)OC(=O)OC(C)C)N2C(=O)[C@@H](NC(=O)/C(=N\OC)c3csc(N)n3)[C@H]2SC1 (some centres undefined) [Cefpodoxime proxetil] (20 µM) 0.605
CN(CCOc1ccc(CC2SC(=O)NC2=O)cc1)c1ccccn1 (centres undefined) [Rosiglitazone hydrochloride] (20 µM) 1.12
CC(C(=O)O)c1ccc(-c2ccccc2)c(F)c1 (centres undefined) [Flurbiprofen] (20 µM) 0.882
CCCCc1oc2ccc(NS(C)(=O)=O)cc2c1C(=O)c1ccc(OCCCN(CCCC)CCCC)cc1 [Dronedarone hydrochloride] (20 µM) 0.957
O=C(COc1ccc(Cl)cc1)N1CCN(Cc2ccc3c(c2)OCO3)CC1 [Fipexide hydrochloride] (20 µM) 0.916
CCCCCCCCCCCCCCCC[N+](C)(C)CCN(Cc1ccc(OC)cc1)c1ncccn1 [Thonzonium bromide] (20 µM) 0.782
C#C[C@]1(O)CC[C@H]2[C@@H]3CCc4cc(OC)ccc4[C@H]3CC[C@@]21C [Mestranol] (20 µM) 0.831
OC(CCN1CCCCC1)(c1ccccc1)C1CCCCC1 (centres undefined) [Trihexyphenidyl-D,L hydrochloride] (20 µM) 0.92
CCOc1ccc(NC(N)=O)cc1 [(4-Ethoxyphenyl)urea] (50 µM) 0.947
NC(=O)c1ncn([C@@H]2O[C@H](CO)[C@@H](O)[C@H]2O)n1 [Ribavirin] (20 µM) 0.967
O=C(c1ccccc1)c1ccc2n1CCC2C(=O)O (centres undefined) [Ketorolac tromethamine] (20 µM) 0.994
CCOC(=O)[C@H](CCc1ccccc1)N[C@@H](C)C(=O)N1Cc2ccccc2C[C@H]1C(=O)O [Quinapril hydrochloride] (20 µM) 1.03
CC[N+]1(CC)CCC(=C(c2ccccc2)c2ccccc2)C1C (centres undefined) [Prifinium Bromide] (20 µM) 0.85
O=P(O)(O)C(Cl)(Cl)P(=O)(O)O [Clodronate disodium] (20 µM) 0.981
CCOC(=O)[C@@](C)(N)Cc1ccc(O)c(O)c1 [Methyldopate hydrochloride] (20 µM) 1.07
O=C(NCCO[N+](=O)[O-])c1cccnc1 [Nicorandil] (20 µM) 1
CN1CCN(c2c(F)cc3c(=O)c(C(=O)O)cn(CCF)c3c2F)CC1 [Fleroxacin] (20 µM) 1.15
Cn1c(=O)c2c(ncn2CC(=O)O)n(C)c1=O [Acefylline] (20 µM) 0.886
CC(=O)[C@H]1CC[C@H]2[C@@H]3C[C@H](C)C4=CC(=O)CC[C@]4(C)[C@H]3[C@@H](O)C[C@]12C [Medrysone] (20 µM) 1.01
N[C@@H](CSCCCO)C(=O)O [Fudosteine] (20 µM) 1.03
CC1=C(C(=O)O)N2C(=O)[C@@H](NC(=O)[C@H](N)C3=CCC=CC3)[C@H]2SC1 [Cephradine monohydrate] (20 µM) 0.994
Nc1ncnc2c1ncn2[C@@H]1O[C@H](CO)[C@@H](O)[C@@H]1O [Vidarabine] (20 µM) 0.976
CC(C)(CO)[C@@H](O)C(=O)NCCC(=O)NCCSSCCNC(=O)CCNC(=O)[C@H](O)C(C)(C)CO [D-Pantethine] (20 µM) 1.02
CC(=O)SCC(Cc1ccccc1)C(=O)NCC(=O)OCc1ccccc1 (centres undefined) [Racecadotril] (20 µM) 0.954
O=C(CCCN1CCN(c2ccccn2)CC1)c1ccc(F)cc1 [Azaperone] (20 µM) 0.998
C[C@H](NCc1ccc(OCc2cccc(F)c2)cc1)C(N)=O [Safinamide] (20 µM) 0.96
CCCC(=O)N1CCCN(c2nc(N)c3cc(OC)c(OC)cc3n2)CC1 [Bunazosin hydrochloride] (20 µM) 1.03
Cc1ccc2c(c1)c1c3n2CCNC3CCC1 (centres undefined) [Pirlindole mesylate] (20 µM) 1.08
CC(C)(C)NC(=O)[C@@H]1CN(Cc2cccnc2)CCN1C[C@@H](O)C[C@@H](Cc1ccccc1)C(=O)N[C@H]1c2ccccc2C[C@H]1O [Indinavir sulfate] (20 µM) 1.02
COc1cc(Nc2c(C#N)cnc3cc(OCCCN4CCN(C)CC4)c(OC)cc23)c(Cl)cc1Cl [Bosutinib] (20 µM) 0.989
O=C1[C@H](CC[C@H](O)c2ccc(F)cc2)[C@@H](c2ccc(O)cc2)N1c1ccc(F)cc1 [Ezetimibe] (20 µM) 0.832
